# The list is not random: actives were taken first. Their share in the collection is about 2.3%.
# TMEM16A act: activators or potentiators of mouse TMEM16A chloride channel | Q8BHY3 | HEK293 TMEM16A/YFP-H148Q/I152L, iodide quench fluorescence; stronger effect = lower value | B-score at 10 µM | actives 0.3% (n = 340,000) | AID 623877;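 active means fluorescence-ratio B-score plate-corrected deviation score at least 3 library SD below zero, with starting fluorescence score within 5 deviations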;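 further: channel opened by trigger with iodide after compound preincubation; score built on the fluorescence ratio of max minus min over baseline; more negative score means more quench and so TMEM16A activation or potentiation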
# CHT inh: inhibits the human high affinity choline transporter | actives 0.86% (n = 310,000) | Q9GZV3 | B-score at 10 µM | CHT-expressing cells, membrane potential dye, choline response; stronger effect = lower value;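 active means B-score over 3 SD under the library average, and starting fluorescence ratio not unusually high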;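 further: choline stimulus applied at its EC90 after an EC20 pre-addition; B-score computed on integrated fluorescence ratio after choline addition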
# ANO1 block: inhibitors of mouse TMEM16A calcium-activated chloride channel. HEK293 TMEM16A/YFP iodide influx fluorescence, ionomycin. normalized B-score (activity score, 25-100; higher = stronger inhibition) at 10 µM. actives 1.2% (n = 310,000);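 active means ratio plate-corrected score three or more library SD toward inhibition, starting fluorescence score within five deviations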;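 further: score derived from kinetic fluorescence span divided by baseline fluorescence per well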
# CHT allo act: allosterically activates the human high affinity choline transporter. Q9GZV3. CHT-expressing cells, membrane potential dye, choline EC20; stronger effect = higher value; LV-AA mutant CHT in HEK293 cells. B-score at 10 µM. actives 0.49% (n = 310,000). AID 488977;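 active means initial fluorescence not abnormally high and integrated response B-score, plate-corrected, over 3 SD above library mean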
# Numbers stand for hits; i = inactive; nt = no result given.
SMILES,TMEM16A act,CHT inh,ANO1 block,CHT allo act
O=C(CCc1nc(-c2ccccc2)c(-c2ccccc2)o1)OCc1ccc(Cl)cc1,-5.53,i,i,i
CC(=O)NCCSc1ccc(S(=O)(=O)N2CCCC2)cn1,-21,nt,nt,nt
O=C(CSc1nc2ncc(Cl)cc2[nH]1)Nc1ccccc1-c1ccccc1,i,i,100,i
Cc1ccc(C(C)(C)C)cc1S(=O)(=O)Nc1cccc(C(=O)N2CCN(c3ccccn3)CC2)c1,i,nt,nt,nt
COc1ccc(CNC(=O)C(c2ccco2)N(C(=O)CNS(=O)(=O)c2ccccc2)c2ccccc2C)cc1 (centres undefined),i,i,25,i
CC(=O)N(/N=C/c1cccc(C)c1)c1nc(-c2ccc(Br)cc2)cs1,i,i,i,i
NC(=O)C1CCN(C(=O)c2ccc(-c3ccccc3Cl)o2)CC1,i,nt,nt,nt
O=C(CN1C(=O)COc2ccccc21)N1CCCC1,i,i,i,i
O=C(NCCOc1ccccc1F)c1cc(F)c(F)cc1Cl,i,i,i,i
Cc1ccc(-c2nnc(Sc3nc4ccccc4o3)c3ccccc23)cc1,i,i,i,i
CCN(CC)CC(=O)Nc1ccc(/C(C)=N/NC2=NCCN2)cc1,i,i,i,i
Cc1occc1C(=O)NNC(=O)COc1ccc(Br)cc1Br,i,i,i,i
COc1cc(-c2nc3ccccc3c(=O)n2N)cc(OC)c1OC,i,i,i,i
Cc1cc(NC(=O)c2cc(-c3cccc(Cl)c3)on2)no1,i,i,i,i
CCCCCC(=O)Nc1ccc(C(=O)COC(=O)CN2C(=O)NC3(CCCC3)C2=O)cc1,i,i,i,i
COc1ccc(/C=N/N(C(C)=O)c2nc(-c3ccc(C)cc3)cs2)cc1,-7.2,i,i,i
COc1cc(OC)cc(C(=O)N[C@H](C(=O)OCC(=O)c2ccc3c(c2)NC(=O)CO3)C(C)C)c1,i,i,i,i
C/C(=N\NC(=S)Nc1ccc(F)cc1)C1CC1,i,i,i,i
CC(Sc1nnnn1-c1ccccc1)C(=O)NC1CCCC1 (centres undefined),i,nt,nt,nt
Cc1ccsc1/C=N/NC(=O)c1cccnc1,i,i,i,i
COc1ccc(-n2cc(-c3ccc(C)cc3)[n+]3c2SCC3)cc1,i,i,i,i
CCOC(=O)c1sc(NC(=O)CSc2nc(-c3ccco3)cc(C(F)(F)F)n2)c(C(=O)OCC)c1C,-7.7,nt,nt,nt
COc1ccccc1Oc1ccc2c(c1)C(=O)N(c1ccc(C)cc1)C2=O,-6.14,i,i,i
Cc1ccc(OCCC(=O)NNC(=O)c2ccccc2F)cc1,i,nt,nt,nt
Cc1cccc(C(=O)NC(=S)NNC(=O)c2ccc(Cl)cc2)c1,i,i,25,i
SMILES,TMEM16A act,CHT inh,ANO1 block,CHT allo act
CCCCOc1ccc(S(=O)(=O)n2c(C)nc3ccccc32)cc1,i,i,25,i
Cc1ccc(S(=O)(=O)N2[C@@H](c3ccccc3F)C(C(=O)O)=CC[C@H]2c2ccc(Cl)c(Cl)c2)cc1,i,i,100,i
CSCCC1NC(=O)N(CC(=O)N2N=C(c3ccc(Cl)cc3)CC2c2ccco2)C1=O (centres undefined),i,i,25,i
Cc1c(Cc2ccc3c(c2)OCO3)sc(NC(=O)c2ccc3ccccc3c2)c1C(N)=O,nt,-6.6,i,i
CC1(N=Cc2cc(Cl)ccc2O)COP(=O)(Nc2ccccc2)OC1 (centres undefined),i,nt,nt,nt
CCOC(=O)c1cc2c(=O)n3ccccc3nc2n(CCCOC)c1=NC(C)=O,i,i,i,13
COc1ccc(-n2c(=O)cc(N3CCN(c4ccccc4OC)CC3)[nH]c2=O)cc1,i,i,i,i
CCc1ccc(NC(=O)CO/N=C(\C)c2cc3ccccc3o2)cc1,i,i,100,i
CCOC(=O)c1c(NC(=O)CSc2nc3ccccc3s2)sc(C(C)=O)c1C,i,i,25,i
O=C(c1ccc(Br)cc1)c1sc(N2CCOCC2)nc1-c1ccccc1,i,i,i,i
c1ccc(-c2c(-c3ccccc3)n(Cc3ccco3)c3ncnc(NCCCn4ccnc4)c23)cc1,i,i,100,i
Cn1c(O)c(C=Nc2ccc(N3CCOCC3)cc2)c(=O)n(C)c1=S,-4.83,nt,nt,nt
COc1cccc(NC(=O)CN(Cc2ccccc2)S(C)(=O)=O)c1,i,i,i,i
O=C(NNC(=S)NC(=O)c1cccc([N+](=O)[O-])c1)c1ccc(Br)cc1,i,i,100,i
CCC(C)Sc1ccc([C@H]2N[C@@](CC(C)C)(C(=O)OC)[C@H]3C(=O)N(CC)C(=O)[C@@H]23)cc1 (some centres undefined),-8.4,i,i,i
